What all share (assay): DAPPL (digital affinity profiling via proximity ligation, sequencing); 10 mM Tris-HCl pH 7.5, 50 mM NaCl, 1 mM DTT, 4% glycerol, room temperature, 30 min; GST-TFs on glutathione beads, 16-mer random dsDNA library, 0.1% formaldehyde crosslink after washing; high values mean tight binding
What all share (conditions): protein: recombinant; tags: N-terminal GST; dsDNA, one strand shown

One assay deals with T1, ELK1 (Homo sapiens, UniProt P19419 1-428).
T1 sequence: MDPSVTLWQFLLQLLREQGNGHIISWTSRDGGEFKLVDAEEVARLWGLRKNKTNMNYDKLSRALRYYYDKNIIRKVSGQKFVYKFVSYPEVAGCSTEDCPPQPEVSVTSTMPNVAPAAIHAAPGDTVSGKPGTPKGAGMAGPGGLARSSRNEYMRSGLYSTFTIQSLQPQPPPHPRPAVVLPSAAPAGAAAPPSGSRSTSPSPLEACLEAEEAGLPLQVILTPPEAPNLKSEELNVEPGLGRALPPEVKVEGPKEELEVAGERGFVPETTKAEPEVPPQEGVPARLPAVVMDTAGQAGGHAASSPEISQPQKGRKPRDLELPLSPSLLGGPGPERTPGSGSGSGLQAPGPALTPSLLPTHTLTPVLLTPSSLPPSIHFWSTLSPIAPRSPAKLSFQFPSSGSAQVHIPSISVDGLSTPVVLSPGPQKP
The method, boiled down: (§1)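 Sequencing on an Illumina NextSeq500 followed washing, crosslinking with 0.1% formaldehyde, proximity ligation (BsaI/T4 ligase, 1 h, 37 °C) and PCR amplification of pools that had been incubated for 30 min at room temperature with 200 nmole of a random double-stranded 16-mer DNA library in Tris/NaCl/DTT/glycerol buffer. Each pool held DNA-barcoded human transcription factors, expressed in yeast as GST fusions and captured on glutathione beads, plus a tag-only sample. Binding signal is a hexamer's read frequency for a factor divided by its frequency in the tag-only sample.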

In a further assay the target is T2, GABPA (Homo sapiens, UniProt Q06546 1-454).
T2 sequence: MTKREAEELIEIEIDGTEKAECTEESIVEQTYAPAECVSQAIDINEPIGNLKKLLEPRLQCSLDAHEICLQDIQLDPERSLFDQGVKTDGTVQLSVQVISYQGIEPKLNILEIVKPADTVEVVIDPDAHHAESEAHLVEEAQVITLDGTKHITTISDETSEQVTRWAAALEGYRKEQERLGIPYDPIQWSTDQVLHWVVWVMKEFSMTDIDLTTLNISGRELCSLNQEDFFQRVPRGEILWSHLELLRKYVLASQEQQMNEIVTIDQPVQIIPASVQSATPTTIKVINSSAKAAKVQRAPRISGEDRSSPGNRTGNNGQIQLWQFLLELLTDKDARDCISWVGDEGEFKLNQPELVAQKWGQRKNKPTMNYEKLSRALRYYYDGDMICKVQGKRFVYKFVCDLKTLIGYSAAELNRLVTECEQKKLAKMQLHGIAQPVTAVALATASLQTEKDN
The method, boiled down:
as §1

The target in the next assay is ELF1 (Homo sapiens, UniProt P32519 1-619). A digest of the protocol:
as §1

A further assay concerns the target T3, EHF (Homo sapiens, UniProt Q9NZC4 1-300).
T3 sequence: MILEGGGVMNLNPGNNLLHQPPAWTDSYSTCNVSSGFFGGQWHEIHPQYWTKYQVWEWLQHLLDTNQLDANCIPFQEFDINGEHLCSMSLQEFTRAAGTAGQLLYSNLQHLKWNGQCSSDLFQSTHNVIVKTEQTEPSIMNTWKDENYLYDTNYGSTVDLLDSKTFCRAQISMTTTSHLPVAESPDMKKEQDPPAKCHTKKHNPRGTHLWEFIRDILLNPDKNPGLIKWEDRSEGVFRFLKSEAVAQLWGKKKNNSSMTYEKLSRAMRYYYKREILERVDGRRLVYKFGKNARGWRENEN
A digest of the protocol: as §1

A further assay concerns the target T4, ELK3 (Homo sapiens, UniProt P41970 1-407).
T4 sequence: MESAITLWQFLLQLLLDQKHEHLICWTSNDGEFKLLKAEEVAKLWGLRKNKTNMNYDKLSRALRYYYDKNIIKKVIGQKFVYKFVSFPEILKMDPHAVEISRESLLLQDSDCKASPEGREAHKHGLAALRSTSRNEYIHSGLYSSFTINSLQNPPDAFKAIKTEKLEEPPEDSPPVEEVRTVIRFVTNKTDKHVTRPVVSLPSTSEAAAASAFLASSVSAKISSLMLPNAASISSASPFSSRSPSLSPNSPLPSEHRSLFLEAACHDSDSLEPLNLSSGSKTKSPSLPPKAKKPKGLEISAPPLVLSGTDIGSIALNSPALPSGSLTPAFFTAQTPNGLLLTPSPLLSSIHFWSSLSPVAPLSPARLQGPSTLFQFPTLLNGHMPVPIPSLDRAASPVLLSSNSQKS
The method, boiled down: as §1

The target in a further assay is T5, SPIC (Homo sapiens, UniProt Q8N5J4 1-248).
T5 sequence: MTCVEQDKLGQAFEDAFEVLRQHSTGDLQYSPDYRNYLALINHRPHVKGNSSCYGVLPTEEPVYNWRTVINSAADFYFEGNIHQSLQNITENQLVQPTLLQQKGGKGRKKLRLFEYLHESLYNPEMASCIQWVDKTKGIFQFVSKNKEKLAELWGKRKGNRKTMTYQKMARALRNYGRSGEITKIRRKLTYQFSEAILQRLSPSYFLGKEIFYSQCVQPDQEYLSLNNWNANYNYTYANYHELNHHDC
A digest of the protocol: as §1

The target of another assay is ELF4 (Homo sapiens, UniProt Q99607 1-663). The method, boiled down:
as §1

The target of another assay is T6, ELK4 (Homo sapiens, UniProt P28324-2 1-405).
T6 sequence: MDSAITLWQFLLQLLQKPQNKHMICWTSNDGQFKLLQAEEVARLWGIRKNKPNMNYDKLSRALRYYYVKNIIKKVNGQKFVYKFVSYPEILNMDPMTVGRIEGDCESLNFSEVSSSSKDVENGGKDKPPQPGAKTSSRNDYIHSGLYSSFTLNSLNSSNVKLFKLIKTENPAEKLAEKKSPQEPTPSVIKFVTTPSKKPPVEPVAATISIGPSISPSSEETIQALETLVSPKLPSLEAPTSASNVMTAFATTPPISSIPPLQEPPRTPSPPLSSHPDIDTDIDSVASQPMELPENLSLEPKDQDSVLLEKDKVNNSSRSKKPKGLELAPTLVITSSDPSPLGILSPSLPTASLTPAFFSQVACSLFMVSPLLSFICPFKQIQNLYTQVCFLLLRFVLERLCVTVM
The method, boiled down:
as §1

In the next assay the target is T7, ELF3 (Homo sapiens, UniProt P78545 1-371).
T7 sequence: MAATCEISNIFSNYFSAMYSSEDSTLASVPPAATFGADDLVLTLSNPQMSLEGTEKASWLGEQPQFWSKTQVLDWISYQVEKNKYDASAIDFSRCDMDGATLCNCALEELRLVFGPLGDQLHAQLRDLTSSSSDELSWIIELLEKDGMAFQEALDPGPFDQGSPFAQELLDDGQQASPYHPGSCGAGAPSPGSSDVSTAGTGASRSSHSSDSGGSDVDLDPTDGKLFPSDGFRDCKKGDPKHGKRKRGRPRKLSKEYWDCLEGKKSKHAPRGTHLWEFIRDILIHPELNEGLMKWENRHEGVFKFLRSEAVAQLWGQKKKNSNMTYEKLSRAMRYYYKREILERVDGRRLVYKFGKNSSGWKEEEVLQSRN
A digest of the protocol: as §1

For a further assay, the target named is T8, ETV3L (Homo sapiens, UniProt Q6ZN32 1-361).
T8 sequence: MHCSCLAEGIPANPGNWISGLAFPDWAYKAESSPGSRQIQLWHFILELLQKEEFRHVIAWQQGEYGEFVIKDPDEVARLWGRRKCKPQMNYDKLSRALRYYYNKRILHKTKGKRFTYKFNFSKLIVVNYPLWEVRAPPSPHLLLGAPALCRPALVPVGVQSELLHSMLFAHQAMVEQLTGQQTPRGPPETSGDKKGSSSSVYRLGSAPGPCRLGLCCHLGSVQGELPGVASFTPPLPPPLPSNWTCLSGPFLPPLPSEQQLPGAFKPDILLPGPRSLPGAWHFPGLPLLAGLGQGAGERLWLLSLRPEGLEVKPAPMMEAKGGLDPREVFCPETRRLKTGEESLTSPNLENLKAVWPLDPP
A digest of the protocol:
as §1

The target of the next assay is T9, ETS2 (Homo sapiens, UniProt P15036 1-469).
T9 sequence: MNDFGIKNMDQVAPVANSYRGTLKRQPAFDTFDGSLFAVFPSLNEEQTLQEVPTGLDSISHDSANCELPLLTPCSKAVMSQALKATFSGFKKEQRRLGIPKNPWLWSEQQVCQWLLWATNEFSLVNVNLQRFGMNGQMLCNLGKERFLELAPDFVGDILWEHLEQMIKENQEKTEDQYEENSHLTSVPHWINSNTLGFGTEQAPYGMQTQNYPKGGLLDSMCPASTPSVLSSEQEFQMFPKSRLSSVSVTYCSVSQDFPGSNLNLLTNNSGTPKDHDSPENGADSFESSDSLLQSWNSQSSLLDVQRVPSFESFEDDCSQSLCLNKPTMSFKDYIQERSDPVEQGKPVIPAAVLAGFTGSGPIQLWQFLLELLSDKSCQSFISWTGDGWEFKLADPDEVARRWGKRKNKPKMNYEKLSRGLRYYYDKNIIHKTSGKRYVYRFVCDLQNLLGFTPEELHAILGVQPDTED
A digest of the protocol: as §1

The target of a further assay is T10, SPDEF (Homo sapiens, UniProt O95238 1-335).
T10 sequence: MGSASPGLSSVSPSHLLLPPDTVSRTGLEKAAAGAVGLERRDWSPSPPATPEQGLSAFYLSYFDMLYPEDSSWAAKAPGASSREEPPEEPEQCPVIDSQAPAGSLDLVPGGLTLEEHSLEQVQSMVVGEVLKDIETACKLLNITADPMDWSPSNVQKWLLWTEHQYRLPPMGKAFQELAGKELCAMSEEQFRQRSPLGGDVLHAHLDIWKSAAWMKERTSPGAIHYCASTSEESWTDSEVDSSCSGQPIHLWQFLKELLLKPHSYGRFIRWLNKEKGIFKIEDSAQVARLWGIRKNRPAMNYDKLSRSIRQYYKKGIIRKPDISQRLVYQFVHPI
A digest of the protocol: as §1

The next assay deals with T11, ETV7 (Homo sapiens, UniProt Q9Y603 1-341).
T11 sequence: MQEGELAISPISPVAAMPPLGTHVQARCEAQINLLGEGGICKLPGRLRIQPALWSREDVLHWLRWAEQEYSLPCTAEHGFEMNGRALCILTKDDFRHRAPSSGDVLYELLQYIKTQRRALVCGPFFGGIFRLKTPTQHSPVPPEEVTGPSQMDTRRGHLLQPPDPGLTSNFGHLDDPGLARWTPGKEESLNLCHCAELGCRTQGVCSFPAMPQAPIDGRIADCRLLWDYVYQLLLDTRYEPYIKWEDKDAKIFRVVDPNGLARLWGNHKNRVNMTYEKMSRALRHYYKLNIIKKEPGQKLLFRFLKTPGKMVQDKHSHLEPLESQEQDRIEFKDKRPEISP
A digest of the protocol: as §1

In a further assay the target is T12, ETV3 (Homo sapiens, UniProt P41162-2 1-143).
T12 sequence: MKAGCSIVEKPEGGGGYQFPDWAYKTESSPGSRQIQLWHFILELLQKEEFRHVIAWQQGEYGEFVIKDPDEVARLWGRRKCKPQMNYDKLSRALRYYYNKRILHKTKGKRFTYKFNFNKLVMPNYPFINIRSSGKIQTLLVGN
A digest of the protocol:
as §1

The target of another assay is ETV6 (Homo sapiens, UniProt P41212 1-452). The method, boiled down:
as §1

Sequence of ELF1 (P32519 whole entry): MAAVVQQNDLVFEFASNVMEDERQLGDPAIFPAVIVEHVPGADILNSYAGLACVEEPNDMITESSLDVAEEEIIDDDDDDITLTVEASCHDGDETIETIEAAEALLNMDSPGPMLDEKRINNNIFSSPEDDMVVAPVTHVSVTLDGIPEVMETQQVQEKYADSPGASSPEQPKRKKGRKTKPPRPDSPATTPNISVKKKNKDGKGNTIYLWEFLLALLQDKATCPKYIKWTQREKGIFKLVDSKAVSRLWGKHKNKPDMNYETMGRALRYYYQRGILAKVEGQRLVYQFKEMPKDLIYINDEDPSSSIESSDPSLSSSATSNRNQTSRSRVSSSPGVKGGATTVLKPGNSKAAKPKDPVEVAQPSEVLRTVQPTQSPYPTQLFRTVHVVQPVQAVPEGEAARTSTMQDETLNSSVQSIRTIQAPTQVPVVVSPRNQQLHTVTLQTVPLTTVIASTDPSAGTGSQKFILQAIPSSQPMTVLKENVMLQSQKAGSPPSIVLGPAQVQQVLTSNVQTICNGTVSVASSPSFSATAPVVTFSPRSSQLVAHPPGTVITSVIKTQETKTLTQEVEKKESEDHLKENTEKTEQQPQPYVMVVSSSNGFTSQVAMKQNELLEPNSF
Sequence of ELF4 (Q99607 whole entry): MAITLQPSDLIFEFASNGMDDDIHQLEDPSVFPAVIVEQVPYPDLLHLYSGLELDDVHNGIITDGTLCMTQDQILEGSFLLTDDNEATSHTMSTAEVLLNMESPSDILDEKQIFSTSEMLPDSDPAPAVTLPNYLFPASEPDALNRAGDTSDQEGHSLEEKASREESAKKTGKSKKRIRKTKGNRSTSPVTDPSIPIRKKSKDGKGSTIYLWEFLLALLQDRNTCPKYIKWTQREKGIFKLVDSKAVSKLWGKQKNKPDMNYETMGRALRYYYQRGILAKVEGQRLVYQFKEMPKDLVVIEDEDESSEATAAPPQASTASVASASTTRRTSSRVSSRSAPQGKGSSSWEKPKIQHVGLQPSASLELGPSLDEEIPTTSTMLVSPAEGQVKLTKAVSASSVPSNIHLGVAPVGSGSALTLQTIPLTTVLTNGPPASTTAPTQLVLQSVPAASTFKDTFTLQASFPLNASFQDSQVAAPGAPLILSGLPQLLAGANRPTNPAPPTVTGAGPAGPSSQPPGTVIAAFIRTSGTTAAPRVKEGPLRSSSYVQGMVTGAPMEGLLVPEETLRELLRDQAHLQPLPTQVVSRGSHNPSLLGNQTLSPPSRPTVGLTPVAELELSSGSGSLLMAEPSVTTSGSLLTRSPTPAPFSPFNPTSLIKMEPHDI
Sequence of ETV6 (P41212 whole entry): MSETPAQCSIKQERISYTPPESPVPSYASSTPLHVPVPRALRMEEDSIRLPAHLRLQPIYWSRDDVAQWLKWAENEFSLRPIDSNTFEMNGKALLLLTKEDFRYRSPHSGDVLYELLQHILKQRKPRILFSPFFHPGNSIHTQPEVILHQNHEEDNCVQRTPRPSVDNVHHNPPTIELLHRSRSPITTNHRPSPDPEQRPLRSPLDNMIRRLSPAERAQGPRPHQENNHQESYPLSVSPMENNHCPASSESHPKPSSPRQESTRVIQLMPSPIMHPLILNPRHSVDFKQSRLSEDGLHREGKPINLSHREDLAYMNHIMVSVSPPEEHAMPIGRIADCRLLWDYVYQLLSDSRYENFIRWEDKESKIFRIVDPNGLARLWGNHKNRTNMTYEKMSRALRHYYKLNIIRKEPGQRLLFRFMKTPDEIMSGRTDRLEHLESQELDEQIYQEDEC

Take ATAAGT: the binding signal in the assay with ELK1 was 1.05 fold enrichment (6-mer frequency, TF over GST control); with GABPA, 1.07 fold enrichment (6-mer frequency, TF over GST control); with ELF1 it was 1.08 fold enrichment (6-mer frequency, TF over GST control); in the assay with EHF, 1.04 fold enrichment (6-mer frequency, TF over GST control); with ELK3 it was 1.09 fold enrichment (6-mer frequency, TF over GST control); with SPIC it was 1.02 fold enrichment (6-mer frequency, TF over GST control). For the same sequence, the binding signal with ELF4 is 1.1 fold enrichment (6-mer frequency, TF over GST control); with ELK4 it was 1.06 fold enrichment (6-mer frequency, TF over GST control); in the assay with ELF3, 1.09 fold enrichment (6-mer frequency, TF over GST control); with ETV3L it was 1.05 fold enrichment (6-mer frequency, TF over GST control); with ETS2, 1.06 fold enrichment (6-mer frequency, TF over GST control); with SPDEF it was 1.05 fold enrichment (6-mer frequency, TF over GST control). Also, the binding signal was 1.05 fold enrichment (6-mer frequency, TF over GST control) in the assay with ETV7; 1.03 fold enrichment (6-mer frequency, TF over GST control) with ETV3; 1.06 fold enrichment (6-mer frequency, TF over GST control) with ETV6.

The record behind these values is publication PMC7862700, “An all-to-all approach to the identification of sequence-specific readers for epigenetic DNA modifications on cytosine”.
